In PubChem BioAssay AID1159580 (chemical genetic matrix, 2015):
In all, about 5,500 compounds went through this assay and about 2,000 (36%) were called active. Inconclusive results (about 18%) are left out. Some of the results follow. Values without a mark were called inactive. No stated cut-off is given here; in the data, active means normalized growth mostly below about 0.91 (no sharp cut-off); inconclusive means no clear call, values can overlap the other calls; inactive means mostly above about 0.92.

Assay: chemical genetic growth profiling, strain panel (AID 1159580);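 further: tested at 20 µM; growth read once vehicle control cultures reached saturation at 30 °C; 1 = growth at the plate median or of vehicle wells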
Conditions: growth OD

CCOP(=S)(OCC)SCSP(=S)(OCC)OCC
normalized growth (S. cerevisiae deletion strains, locus YAL013W, strain DEP1, stronger effect = lower value): 0.993
normalized growth (S. cerevisiae deletion strains, locus YBR021W, strain FUR4, stronger effect = lower value): 1
normalized growth (S. cerevisiae deletion strains, locus YBR229C, strain ROT2, stronger effect = lower value): 0.961
normalized growth (S. cerevisiae deletion strains, locus YCL029C, strain bik1, stronger effect = lower value): 0.978
normalized growth (S. cerevisiae deletion strains, locus YDL035C, strain GPR1, stronger effect = lower value): 0.956
normalized growth (S. cerevisiae deletion strains, locus YDL074C, strain BRE1, stronger effect = lower value): 0.89
normalized growth (S. cerevisiae deletion strains, locus YDL101C, strain DUN1, stronger effect = lower value): 0.97
normalized growth (S. cerevisiae deletion strains, locus YDL134C, strain PPH21, stronger effect = lower value): 0.986
normalized growth (S. cerevisiae deletion strains, locus YDL185W, strain tfp1, stronger effect = lower value): 0.957
normalized growth (S. cerevisiae deletion strains, locus YDL192W, strain arf1, stronger effect = lower value): 0.979
normalized growth (S. cerevisiae deletion strains, locus YDR101C, strain arx1, stronger effect = lower value): 0.989
normalized growth (S. cerevisiae deletion strains, locus YDR150W, strain NUM1, stronger effect = lower value): 0.984
normalized growth (S. cerevisiae deletion strains, locus YDR162C, strain NBP2, stronger effect = lower value): 0.806 (active)
normalized growth (S. cerevisiae deletion strains, locus YDR318W, strain mcm21, stronger effect = lower value): 0.981
normalized growth (S. cerevisiae deletion strains, locus YDR388W, stronger effect = lower value): 0.994
normalized growth (S. cerevisiae deletion strains, locus YDR502C, strain sam2, stronger effect = lower value): 0.99
normalized growth (S. cerevisiae deletion strains, locus YEL061C, strain CIN8, stronger effect = lower value): 0.995
normalized growth (S. cerevisiae deletion strains, locus YER110C, stronger effect = lower value): 0.987
normalized growth (S. cerevisiae deletion strains, locus YER155C, strain BEM2, stronger effect = lower value): 1.01
normalized growth (S. cerevisiae deletion strains, locus YER167W, strain BCK2, stronger effect = lower value): 0.972
normalized growth (S. cerevisiae deletion strains, locus YGL078C, strain dbp3, stronger effect = lower value): 0.984
normalized growth (S. cerevisiae deletion strains, locus YGL086W, strain mad1, stronger effect = lower value): 1
normalized growth (S. cerevisiae deletion strains, locus YGL248W, strain PDE1, stronger effect = lower value): 0.946
normalized growth (S. cerevisiae deletion strains, locus YGR078C, strain PAC10, stronger effect = lower value): 0.969
normalized growth (S. cerevisiae deletion strains, locus YGR135W, strain pre9, stronger effect = lower value): 0.981
normalized growth (S. cerevisiae deletion strains, locus YGR229C, strain SMI1, stronger effect = lower value): 0.908
normalized growth (S. cerevisiae deletion strains, locus YGR252W, strain gcn5, stronger effect = lower value): 0.954
normalized growth (S. cerevisiae deletion strains, locus YHR030C, strain SLT2, stronger effect = lower value): 1.01
normalized growth (S. cerevisiae deletion strains, locus YHR079C, strain IRE1 (second series), stronger effect = lower value): 0.989
normalized growth (S. cerevisiae deletion strains, locus YHR094C, strain hxt1, stronger effect = lower value): 0.999
normalized growth (S. cerevisiae deletion strains, locus YHR129C, strain ARP1, stronger effect = lower value): 0.969
normalized growth (S. cerevisiae deletion strains, locus YHR200W, strain rpn10, stronger effect = lower value): 0.995
normalized growth (S. cerevisiae deletion strains, locus YIL066C, strain RNR3, stronger effect = lower value): 0.94
normalized growth (S. cerevisiae deletion strains, locus YIL073C, strain SPO22, stronger effect = lower value): 0.907
normalized growth (S. cerevisiae deletion strains, locus YIL125W, strain kgd1, stronger effect = lower value): 0.981
normalized growth (S. cerevisiae deletion strains, locus YIR030C, strain dcg1, stronger effect = lower value): 0.984
normalized growth (S. cerevisiae deletion strains, locus YJL095W, strain BCK1, stronger effect = lower value): 0.964
normalized growth (S. cerevisiae deletion strains, locus YJL134W, strain LCB3, stronger effect = lower value): 0.988
normalized growth (S. cerevisiae deletion strains, locus YJL168C, strain set2, stronger effect = lower value): 0.984
normalized growth (S. cerevisiae deletion strains, locus YJL187C, strain SWE1 (second series), stronger effect = lower value): 0.984
normalized growth (S. cerevisiae deletion strains, locus YJR043C, strain POL32, stronger effect = lower value): 0.984
normalized growth (S. cerevisiae deletion strains, locus YJR075W, strain HOC1, stronger effect = lower value): 0.928
normalized growth (S. cerevisiae deletion strains, locus YKL009W, strain mrt4, stronger effect = lower value): 0.946
normalized growth (S. cerevisiae deletion strains, locus YKL068W, stronger effect = lower value): 0.993
normalized growth (S. cerevisiae deletion strains, locus YKL085W, strain MDH1 (second series), stronger effect = lower value): 0.984
normalized growth (S. cerevisiae deletion strains, locus YKL085W, strain MDH1, stronger effect = lower value): 0.984
normalized growth (S. cerevisiae deletion strains, locus YKL190W, strain CNB1, stronger effect = lower value): 1
normalized growth (S. cerevisiae deletion strains, locus YKR001C, strain vps1, stronger effect = lower value): 0.978
normalized growth (S. cerevisiae deletion strains, locus YLR039C, strain RIC1, stronger effect = lower value): 0.868
normalized growth (S. cerevisiae deletion strains, locus YLR058C, strain SHM2, stronger effect = lower value): 0.982
normalized growth (S. cerevisiae deletion strains, locus YLR102C, strain apc9, stronger effect = lower value): 0.983
normalized growth (S. cerevisiae deletion strains, locus YLR262C, strain YPT6, stronger effect = lower value): 0.829
normalized growth (S. cerevisiae deletion strains, locus YLR268W, strain sec22, stronger effect = lower value): 0.981
normalized growth (S. cerevisiae deletion strains, locus YLR330W, strain CHS5, stronger effect = lower value): 0.992
normalized growth (S. cerevisiae deletion strains, locus YLR342W, strain FKS1 (second series), stronger effect = lower value): 0.996
normalized growth (S. cerevisiae deletion strains, locus YLR371W, strain rom2, stronger effect = lower value): 0.985
normalized growth (S. cerevisiae deletion strains, locus YLR418C, strain cdc73, stronger effect = lower value): 0.932
normalized growth (S. cerevisiae deletion strains, locus YML016C, strain PPZ1, stronger effect = lower value): 0.988
normalized growth (S. cerevisiae deletion strains, locus YML032C, strain rad52, stronger effect = lower value): 0.989
normalized growth (S. cerevisiae deletion strains, locus YML124C, strain tub3, stronger effect = lower value): 0.996
normalized growth (S. cerevisiae deletion strains, locus YMR078C, strain ctf18, stronger effect = lower value): 0.997
normalized growth (S. cerevisiae deletion strains, locus YMR223W, strain ubp8, stronger effect = lower value): 0.98
normalized growth (S. cerevisiae deletion strains, locus YMR263W, strain SAP30, stronger effect = lower value): 0.981
normalized growth (S. cerevisiae deletion strains, locus YMR307W, strain GAS1, stronger effect = lower value): 0.954
normalized growth (S. cerevisiae deletion strains, locus YNL067W, strain RPL9B, stronger effect = lower value): 0.971
normalized growth (S. cerevisiae deletion strains, locus YNL128W, strain TEP1, stronger effect = lower value): 0.918
normalized growth (S. cerevisiae deletion strains, locus YNL153C, strain GIM3, stronger effect = lower value): 0.987
normalized growth (S. cerevisiae deletion strains, locus YNL233W, strain BNI4, stronger effect = lower value): 0.982
normalized growth (S. cerevisiae deletion strains, locus YNL250W, strain rad50, stronger effect = lower value): 0.982
normalized growth (S. cerevisiae deletion strains, locus YNL271C, strain bni1, stronger effect = lower value): 0.991
normalized growth (S. cerevisiae deletion strains, locus YNL298W, strain CLA4, stronger effect = lower value): 0.979
normalized growth (S. cerevisiae deletion strains, locus YNL307C, strain MCK1, stronger effect = lower value): 0.987
normalized growth (S. cerevisiae deletion strains, locus YNL322C, strain KRE1, stronger effect = lower value): 0.981
normalized growth (S. cerevisiae deletion strains, locus YNR052C, strain pop2, stronger effect = lower value): 0.986
normalized growth (S. cerevisiae deletion strains, locus YOL006C, strain TOP1, stronger effect = lower value): 0.788
normalized growth (S. cerevisiae deletion strains, locus YOL012C, strain htz1): 1.08
normalized growth (S. cerevisiae deletion strains, locus YOL147C, strain pex11, stronger effect = lower value): 1.01
normalized growth (S. cerevisiae deletion strains, locus YOR061W, strain CKA2, stronger effect = lower value): 0.964
normalized growth (S. cerevisiae deletion strains, locus YOR069W, strain VPS5, stronger effect = lower value): 0.995
normalized growth (S. cerevisiae deletion strains, locus YOR136W, strain idh2, stronger effect = lower value): 0.988
normalized growth (S. cerevisiae deletion strains, locus YOR144C, strain elg1, stronger effect = lower value): 0.989
normalized growth (S. cerevisiae deletion strains, locus YOR184W, strain ser1, stronger effect = lower value): 0.968
normalized growth (S. cerevisiae deletion strains, locus YOR316C, strain cot1, stronger effect = lower value): 0.969
normalized growth (S. cerevisiae deletion strains, locus YPL055C, strain LGE1, stronger effect = lower value): 0.914
normalized growth (S. cerevisiae deletion strains, locus YPL241C, strain CIN2, stronger effect = lower value): 0.989
normalized growth (S. cerevisiae deletion strains, locus YPR119W, strain clb2, stronger effect = lower value): 0.993
normalized growth (S. cerevisiae deletion strains, locus YPR141C, strain kar3, stronger effect = lower value): 0.949
normalized growth (S. cerevisiae deletion strains, locus YPR163C, strain tif3, stronger effect = lower value): 0.994
normalized growth (S. cerevisiae deletion strains, locus YPR167C, strain met16, stronger effect = lower value): 0.979
normalized growth (S. cerevisiae deletion strains, strain wtn01, stronger effect = lower value): 0.981
normalized growth (S. cerevisiae strains, strain wild type, stronger effect = lower value): 0.982
